# Compound activity (PubChem BioAssay)
# TDP1 cell noCPT: qHTS for Inhibitors of human tyrosyl-DNA phosphodiesterase 1 (TDP1): qHTS in cells in absence of CPT. DT40 Tdp1-/- hTDP1 cells, no CPT, ATP luminescence, 48 h. Potency, µM (series often up to 46.2 µM), inactives show top-dose activity change, negative = growth inhibition, most hits filed as inhibitors. 15% of 420,000 active. AID 686978, 2013; note: potency is the fitted concentration of half-maximal effect; % is set by controls: 0 for no effect and ±100 for the full control effect; nearly all actives have a fitted effect of over 55% in size
#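 Compound effects on proliferation are scored in DT40 Tdp1-/-;hTDP1 cells in the absence of CPT. ATP levels (CellTiter-Glo luminescence) are recorded after a ≥48 hr, 37 °C incubation.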
# TDP1 cell CPT: growth inhibition of DT40 Tdp1-/-;hTDP1 cells with camptothecin (screen for TDP1 inhibitors); 12% of 420,000 active; Potency, µM (highest dose often 46.2 µM), without a hit: at the highest dose activity change, negative = growth inhibition, most hits filed as inhibitors; chicken DT40 Tdp1-/-;hTDP1 cells + 20 nM CPT, ATP luminescence, 48 h; note: potency is the fitted concentration of half-maximal effect; % is set by controls: 0 for no effect and ±100 for the full control effect; nearly all actives have a fitted effect of over 55% in size
#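 Chicken DT40 Tdp1-/- cells complemented with human TDP1, 400 cells/well, exposed to compounds plus 20 nM camptothecin for at least 48 h at 37 C; viability read as ATP content by CellTiter-Glo luminescence.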
# TGFb SMAD3 inh: TGF-b pathway inhibition | Potency, µM (top dose mostly 46.1 µM), inactives show at the top dose activity, negative = inhibition, actives largely listed as inhibitors | HepG2 CAGA-GFP TGF-b/SMAD3 reporter, GFP fluorescence, 18 h; TGF-beta stimulated, 500 pg/mL final | 1.2% of 410,000 active | AID 588855; note: potency is the fitted concentration of half-maximal effect; % is set by controls: 0 for no effect and ±100 for the full control effect; nearly all actives have a fitted effect of over 65% in size
#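 Smad-responsive CAGA-GFP expression was quantified in HEPG2 cells exposed to compounds and 500 pg/mL final TGF-beta for 18 h at 37 degrees C; unstimulated wells defined full inhibition.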
# HepG2 tox: HepG2 cytotoxicity, counter-screen for TGF-b inhibitors; Potency, µM (series often up to 46.1 µM), without a hit: top-dose activity change, negative = cytotoxicity, actives largely listed as cytotoxic; HepG2 CAGA-GFP viability, ATP luminescence, 18 h; AID 588856; 0.76% of 410,000 active; note: potency is the fitted concentration of half-maximal effect
#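 HepG2 CAGA-GFP cells (1000/well, DMEM with 1% FBS) received compound, then TGF-beta at 500 pg/mL final, and were incubated 18 hours at 37 degrees C. Viability was read by CellTiter-Glo luminescence. Media-only wells were set as complete cell-killing and DMSO as no toxicity.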
# IL1B secr inh: blocks inflammasome-driven IL-1 beta release; activity change, % at 57.5 µM; 4.7% of 360,000 active; THP-1 LPS/ATP IL-1B secretion, AlphaLISA, 16 h; active compounds read low; in the data active = activity change below about -50%; inconclusive = mostly about -30% to -49%; note: % is set by controls: 0 for no effect and ±100 for the full control effect
#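 Secreted IL-1B measured by AlphaLISA bead assay after 16 h compound exposure of THP-1 cells; compounds (final up to 57.5 uM) added 1 h before LPS (250 ng/mL) and ATP (1.25 mM) stimulation; lower signal means less secretion.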
# ASM inhibitor: blocks human secretory acid sphingomyelinase; Potency, µM (titrated, usually from 57.5 µM), without a hit: top-dose activity change, negative = inhibition, most hits filed as inhibitors; placental ASM, HMU-PC fluorogenic substrate, 60 min; 0.006% of 340,000 active; P17405; note: potency is the fitted concentration of half-maximal effect
# Target sequence (P17405 47-631 limits assumed): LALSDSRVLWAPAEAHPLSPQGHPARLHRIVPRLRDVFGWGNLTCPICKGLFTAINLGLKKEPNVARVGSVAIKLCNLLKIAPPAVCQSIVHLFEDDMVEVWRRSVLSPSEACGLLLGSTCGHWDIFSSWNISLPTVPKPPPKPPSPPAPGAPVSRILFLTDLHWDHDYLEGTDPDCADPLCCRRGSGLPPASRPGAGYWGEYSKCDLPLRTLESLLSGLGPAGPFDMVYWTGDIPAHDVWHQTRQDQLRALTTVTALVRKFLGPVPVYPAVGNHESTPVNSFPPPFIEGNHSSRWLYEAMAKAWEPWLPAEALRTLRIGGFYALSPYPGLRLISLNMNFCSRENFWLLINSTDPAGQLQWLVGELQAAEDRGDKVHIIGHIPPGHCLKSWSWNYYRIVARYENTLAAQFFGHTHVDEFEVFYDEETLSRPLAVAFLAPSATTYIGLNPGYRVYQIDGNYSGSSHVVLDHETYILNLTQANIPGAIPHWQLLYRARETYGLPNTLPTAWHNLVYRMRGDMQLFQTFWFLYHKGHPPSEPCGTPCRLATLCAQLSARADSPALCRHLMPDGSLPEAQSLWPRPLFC
#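 qHTS format. ASM enzyme prepared from human placenta hydrolyses the fluorogenic substrate HMU-PC0 (9 uM final) over 60 min at 37 °C after a 10 min compound preincubation.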
# * = called active by the depositor; i = inactive; ? = inconclusive; / = no result given. Rows were chosen to be rich in hits. Some 19% of all compounds tested hit in one or more screens of this group. Unless noted, calls come from the whole dose curve; as a rule, active = well fitted curve in the direction sought with a large enough effect; inconclusive = small, poorly fitted or top-dose-only effect, or another doubt; inactive = no such curve, though single readings can be large; an effect the other way counts as inactive or inconclusive.
SMILES,TDP1 cell noCPT,TDP1 cell CPT,TGFb SMAD3 inh,HepG2 tox,IL1B secr inh,ASM inhibitor
O=C(CSc1nnc2scc(-c3ccccc3)n12)Nc1nsc(-c2ccccc2)n1,23µM*,15µM*,-20%,-7%,?,-3%
Cc1cnc(CN(C)Cc2c(C(=O)N3CCc4ccccc4C3)nc3ccc(Cl)cn23)[nH]1,-29%,-7%,11%,2%,37,-1%
O=c1ncn(-c2cccc(Cl)c2)c2ccccc12,-12%,-5%,7%,5%,8,-1%
COc1ccc(OC)c(/C=C/C(=O)OCC(=O)NC2CCCCCCC2)c1,?,-25%,48%,34%,13,347%
O=C(Nc1cccc(S(=O)(=O)N2CCCCC2)c1)C1CCC1,-13%,-17%,0%,-4%,3,0%
O=C(Nc1cccc([N+](=O)[O-])c1)C12CC3CC(C1)CC(n1cnc([N+](=O)[O-])n1)(C3)C2,?,26µM*,-2%,-19%,-21,-5%
C=CCNc1nc(NCCCN2CCCC2=O)c2sc(-c3ccccc3)cc2n1,21µM*,18µM*,?,-13%,/,/
COc1ccc(C(=O)Nc2ccc(-c3ccc(C)o3)cc2)cc1S(=O)(=O)N1CCOCC1,21µM*,?,-19%,-29%,-19,-7%
CCOc1ccc(-n2ccnc(SCC(=O)NCc3cccc(OC)c3)c2=O)cc1,23µM*,18µM*,-2%,-32%,-11,32%
Cc1ccccc1OC(C)C(=O)N1CCC(Cc2ccccc2)CC1 (stereo unspecified),?,?,0%,-5%,-55*,-5%
CCOc1ccc(CCN2C(=O)C(=O)N([C@@H](CC(C)C)CN3CCC[C@H]3CN3C(=O)C(=O)NC[C@@H]3CC(C)C)C[C@@H]2CC(C)C)cc1,?,?,/,/,-28,/
O=C(Nc1ccccc1[N+](=O)[O-])OCC=Cc1ccccc1,?,1%,4%,-8%,-54*,/
Cc1cc(OC(C)C(=O)N2CCN(c3ccc(F)cc3)CC2)c2c(C)c(C)c(=O)oc2c1 (stereo unspecified),?,?,1%,-6%,-7,?
COc1ccc(S(=O)(=O)NCC(c2ccc3c(c2)OCO3)N2CCN(c3ccccc3)CC2)cc1 (stereo unspecified),23µM*,?,1%,8%,?,-4%
COCCNC(=O)c1cccc2c1-c1ccccc1C2=O,6%,-1%,15%,0%,12,-3%
Nc1cc(S(=O)(=O)Nc2ccccc2Cl)ccc1N1CCCCC1,9.2µM*,15µM*,?,-25%,-21,-11%
CC1CCCN(c2ccc(C(=O)OCC(=O)N3c4ccccc4Sc4ccccc43)cc2[N+](=O)[O-])C1 (stereo unspecified),23µM*,18µM*,-4%,-4%,-11,-1%
COc1c(F)c(F)c(C(=O)Nc2ccc(N3CCN(Cc4ccccc4)CC3)cc2)c(F)c1F,11µM*,16µM*,0%,-32%,-9,-7%
CCCCOc1ccc(S(=O)(=O)Nc2ccc(-c3ccc(N4CCC(C)CC4)nn3)cc2)cc1,29µM*,12µM*,?,-9%,/,/
COc1ccc2[nH]c(=O)c(CN(C(=O)c3cccc(Cl)c3)c3ccccc3OC)cc2c1,?,23µM*,-14%,-13%,/,/
COc1cc(/C=C2\C(=N)N3N=C(S(C)(=O)=O)SC3=NC2=O)ccc1OS(=O)(=O)c1ccc(C)cc1,?,?,2%,-7%,-4,?
CN(C)C(=O)c1ccc(-c2ccc3ncnc(NCc4cccs4)c3c2)cc1,-25%,-28%,/,/,/,/
Cc1ccc2c(c1)N(C)/C(=C/c1cccc[n+]1CCO)S2,1.2µM*,1.6µM*,-20%,-22%,?,-11%
CCCC(=O)NCC(c1ccc2c(c1)OCO2)N1CCN(c2ccc(F)cc2)CC1 (stereo unspecified),21µM*,?,-23%,-6%,/,/
Nc1nc(Cl)cc(N2CCC(c3cc(-c4ccc(Cl)cc4)n[nH]3)CC2)n1,2.8µM*,3.5µM*,11µM*,11µM*,-6,?
SMILES,TDP1 cell noCPT,TDP1 cell CPT,TGFb SMAD3 inh,HepG2 tox,IL1B secr inh,ASM inhibitor
Cc1ccc2[nH]c(=O)c(CN(Cc3cccs3)Cc3nnnn3Cc3ccccc3)cc2c1,?,-28%,?,-29%,?,-15%
Cc1ccc(-c2nn(C)c(=O)c3ccccc23)cc1S(=O)(=O)NCCN(C)C,?,1%,-12%,-8%,-8,1%
CC(=O)NCCNC(=O)C1(C)Cc2c(-c3cccc(NC(C)=O)c3)ccnc2O1 (stereo unspecified),12%,8%,2%,2%,52,/
O=C(CSc1nc2ccccc2c(=O)n1-c1ccc(F)cc1)Nc1ccc(Cl)c(S(=O)(=O)N2CCOCC2)c1,16µM*,?,?,-4%,-1,0%
CC(C)(C)NC(=O)C(c1ccccc1F)n1c(=O)c(-c2ccco2)nc2ccccc21 (stereo unspecified),?,?,/,/,-12,/
CCCNC(=O)C1(C)CCN(C(=O)COc2ccc(Cl)cc2Cl)C1 (stereo unspecified),-13%,1%,14%,-2%,59,/
Nc1c(C(=O)Nc2ccc(Br)cc2)sc2nc(-c3ccncc3)ccc12,?,-20%,-8%,-15%,/,/
CCCn1c(-c2cccnc2Cl)nc2cc(Cl)c(Cl)cc21,?,15µM*,-5%,-10%,7,-5%
COc1ccc(-n2c(=O)c3ccc(C(=O)NCc4ccc(C)cc4)cc3n(CC(=O)Nc3ccc(F)cc3)c2=O)cc1,4%,-6%,0%,-5%,/,/
CC(=O)Nc1ccc(C=CC=Cc2cccc([N+](=O)[O-])c2)cc1,?,29µM*,?,4%,-97*,-8%
CCn1c(SCC(=O)NC2(C#N)CCCCC2)nc2ccccc2c1=O,6%,8%,0%,2%,10,5%
COc1ccc(OC)c(C(C(=O)NCc2ccco2)N(C(=O)Cn2nnc3ccccc32)C(C)C)c1 (stereo unspecified),-29%,-23%,3%,2%,-12,4%
Cc1ccccc1-c1nnc2c3ccccc3c(C)nn12,?,2%,12%,-2%,-19,-3%
CCN1CCN(c2cc(C)c3cc(NC(=S)N(C)Cc4ccccc4)ccc3n2)CC1,?,?,0%,-24%,-20,35%
CN(C)CCCN(C(=O)c1ccc(S(=O)(=O)N(C)Cc2ccccc2)cc1)c1nc2cc3c(cc2s1)OCO3,16µM*,-72%,?,-101%,-51*,-8%
Cc1cc(C)c2nc(C(F)(F)F)nc(N3CCN(C(=O)c4ccco4)CC3)c2c1,?,26µM*,-3%,-10%,?,-15%
